Results on 5 compounds are retold here after PubChem BioAssay.

Inconclusive results are not listed. Active and inactive are the calls of the source.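 How the source made its calls, unless noted: active means GFP signal, as percent of the solvent control, above the screen mean plus 3 SD, about 149; inconclusive means no reading because the compound's own fluorescence upset strain identification; inactive means the rest.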

The nature of experiment [1]: yeast TOR pathway RPL19A-GFP modulators, primary screen, cell-based, S. cerevisiae, multiplex flow cytometry (AID 1862; in the data active means percent of DMSO control GFP below about 86%;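 further: lower values mimic rapamycin by blocking the RPL19A rise seen in DMSO cells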). As to conditions: S. cerevisiae RPL19A-GFP strain, flow cytometry fluorescence, 3 h; at 10 µM; stronger effect = lower value. (Flow cytometry measures light scatter and fluorescence of single cells or particles in a stream.)
Experiment [2] is described as follows: modulators of MEP2-GFP levels in yeast, primary screen, S. cerevisiae, multiplex flow cytometry (AID 1867;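 active means GFP response, as percent of the DMSO control, above the screen-wide mean plus 3 SD, about 139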;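 further: median GFP channel fluorescence of barcode-gated MEP2-GFP cells measured by flow cytometry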). As to conditions: S. cerevisiae MEP2-GFP strain, 3 h, at 10 µM, stronger effect = higher value, 100% means same as DMSO wells.
A short description of experiment [3]: modulators of CIT2-GFP expression in yeast, primary screen, S. cerevisiae, GFP fusion, multiplex flow cytometry (AID 1870;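 active means percent response above a set limit, the screen-wide mean plus 3 SD, cut at about 130% in these data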;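 further: barcoded CIT2-GFP strain pooled with four other GFP strains with rapamycin as positive control; median GFP fluorescence per well over plate mean of DMSO wells so 100% = DMSO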). As to conditions: 3 h, at 10 µM, stronger effect = higher value.
The nature of experiment [4]: modulators of LAP4-GFP expression in yeast, primary screen, S. cerevisiae, multiplex flow cytometry (AID 1873). As to conditions: 3 h, at 10 µM, stronger effect = higher value.
The nature of experiment [5]: modulators of AGP1-GFP expression in yeast TOR pathway, primary screen, cell-based, multiplex flow cytometry, S. cerevisiae (AID 1887;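 active means GFP signal above the screen-wide mean plus 3 SD, that is over about 124.5% of the solvent control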;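 further: AGP1-GFP fusion strain of S. cerevisiae within a five-strain barcoded multiplex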). Conditions: 3 h, at 10 µM, stronger effect = higher value.
The nature of experiment [6]: inhibitors of CD8+ T cell-vesicle binding, pilot screen, LFA-1/ICAM-1 modulator project, MLPCN validation set, flow cytometry (AID 2523;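 active means response below a set limit, under 55% cells CD8-positive and vesicle-bound, and CD8 cells' 90th-percentile brightness under 279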;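 on vesicle binding response: mean PE anti-B7-1 fluorescence of CD8+ cells relative to row control; 100% = QL9-loaded vesicles with DMSO vehicle in the same plate row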). As to conditions: 2C mouse CD8+ T cells, at 7 µM, stronger effect = lower value; double positive events: measured here: CD8+/vesicle+ event percentage.
The target in experiment [7] is Integrin beta-1 (Homo sapiens) + Integrin alpha-4 (Homo sapiens) (UniProt P13612+P05556). As to the kind of experiment: inhibition of HUTS-21 binding to VLA-4, pilot screen, VLA-4 allosteric modulator project, U937 cells, HUTS-21 mAb, flow cytometry, validation set (AID 2674;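 active means inhibition above 50%, about 3 SD of the validation set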;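 further: antibody binding induced by the VLA-4 ligand LDV present at three times its Kd; 0% = LDV ligand with antibody and no compound and 100% = antibody without LDV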). Conditions: HUTS-21 LIBS mAb binding, at 6.7 µM, stronger effect = higher value, binding induced by LDV ligand.

Experiment [8] in a line: superoxide lowering in aged yeast cells, pilot screen, validation compound set (AID 2706;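 active means superoxide response below 65% of plate, a cut near 3 SD across the whole screen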;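 further: yeast exposed to compound for one week at 30 degrees C before staining; 100% = mean of all compound wells on the same plate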). As to conditions: S. cerevisiae aging, superoxide DHE fluorescence; at 10 µM; stronger effect = lower value.
The target in experiment [9] is Beta-adrenergic receptor kinase 1 (Homo sapiens) (UniProt P25098). Kind of experiment: GRK2 binders displacing RNA aptamer, biochemical, validation, human GRK2, bead flow cytometry (AID 488806;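 active means aptamer binding inhibition above 30%, about 3 SD of noise from non-fluorescent compounds; inactive means inhibition at or below 30%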). Conditions: bead-bound GRK2, FAM-aptamer displacement, at 10 µM, stronger effect = higher value.
Experiment [10] deals with Beta-2 adrenergic receptor (Homo sapiens) (UniProt P07550). Kind of experiment: beta2AR agonists driving receptor internalization, pilot screen, cell-based, FAP fluorogen, flow cytometry, validation set (AID 504459;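 active means percent response above 42, roughly 3 SD of non-fluorescent test compounds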;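 further: agonist-driven loss of surface beta2AR via internalization measured by FAP dye flow cytometry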). Conditions: Am2.2-beta2AR cells, FAP surface receptor flow cytometry; at 10 µM; stronger effect = higher value.
The target in experiment [11] is AP-2 complex subunit beta (Homo sapiens) (UniProt P63010). Kind of experiment: inhibitors of arrestin peptide binding to AP2, pilot screen, biochemical, validation set, GST-AP2 beads, flow cytometry (AID 504541;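 active means inhibition above 54%, about 3 SD of non-fluorescent compounds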;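 further: AP2 carries R879A mutation and is captured from E. coli lysate; bead-bound FITC arrestin peptide fluorescence measuring arrestin peptide binding to AP2; 0% = DMSO wells and 100% = excess unlabeled arrestin peptide control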). Conditions: FITC arrestin peptide, at 10 µM, stronger effect = higher value, AP2 beta2 appendage fragment, R879A mutant.
Experiment [12] can be described thus: yeast V-ATPase proton transport modulators, S. cerevisiae, pHLuorin, HTS validation (AID 504600; in the data active means response above about 15%;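 further: plate controls were DMSO for no effect and reference compound for full effect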). As to conditions: S. cerevisiae pHLuorin cytosolic pH, at 10 µM, stronger effect = higher value.
The subject of experiment [13] is anti-desmoglein-3 scFv antibody binding to human DSG3. As to the kind of experiment: inhibitors of anti-DSG3 scFv binding to DSG3, pilot screen, biochemical, validation compound set, bead-based, flow cytometry (AID 588368;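 active means binding below the plate cutoff, the plate median minus 3 SD, with a reading above zero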;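 further: signal is the median channel fluorescence of bead-bound GFP antibody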). Conditions: Protein G beads, DSG3-Fc, scFv-GFP binding, at 10 µM, stronger effect = lower value.
A short description of experiment [14]: inhibitors of fungal efflux pumps CDR1, CDR2, MDR1, pilot screen, validation compound set, multiplex, phenotypic (AID 588506;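 active means efflux inhibition above 0.42, the validation set average plus 4 SD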;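 further: Nile Red retained in cells so higher fluorescence means more efflux inhibition; 0 = negative control wells and 1 = enniatin B 25 µM full block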). As to conditions: S. cerevisiae pump-expressing triplex, Nile Red efflux flow cytometry; at 10 µM; stronger effect = higher value; the pumps come from Candida albicans.
Experiment [15] has as its target ATP-binding cassette sub-family B member 6 (Homo sapiens) (UniProt Q9NP58). As to the kind of experiment: ABCB6 transporter inhibitors, pilot screen, K562-ABCB6 cells, flow cytometry, validation set (AID 588550;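 active means inhibition above the screen-wide mean plus 3 SD, about 51%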;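 further: 0% = DMSO wells and 100% = benzethonium chloride 70 µM positive control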). Conditions: K562-ABCB6 porphyrin accumulation, 1 h, at 10 µM, stronger effect = higher value.
Experiment [16] in a line: promoters of myeloid differentiation in arrested cells, primary screen, cell-based, GFP/MAC1 double positive, flow cytometry, validation set (AID 588685;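 active means differentiation response of at least 50%, scaled between solvent and reference control, from cells with both markers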;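 further: compound exposure lasts four days before antibody staining and flow analysis; 0% = DMSO wells and 100% = 5 µM fulvestrant positive control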). Conditions: ER-HoxA9 marrow cells, stronger effect = higher value, normalized: vehicle 0, fulvestrant 100.

Chain of Integrin beta-1 (Homo sapiens) + Integrin alpha-4 (Homo sapiens) (P05556 whole entry, looked up): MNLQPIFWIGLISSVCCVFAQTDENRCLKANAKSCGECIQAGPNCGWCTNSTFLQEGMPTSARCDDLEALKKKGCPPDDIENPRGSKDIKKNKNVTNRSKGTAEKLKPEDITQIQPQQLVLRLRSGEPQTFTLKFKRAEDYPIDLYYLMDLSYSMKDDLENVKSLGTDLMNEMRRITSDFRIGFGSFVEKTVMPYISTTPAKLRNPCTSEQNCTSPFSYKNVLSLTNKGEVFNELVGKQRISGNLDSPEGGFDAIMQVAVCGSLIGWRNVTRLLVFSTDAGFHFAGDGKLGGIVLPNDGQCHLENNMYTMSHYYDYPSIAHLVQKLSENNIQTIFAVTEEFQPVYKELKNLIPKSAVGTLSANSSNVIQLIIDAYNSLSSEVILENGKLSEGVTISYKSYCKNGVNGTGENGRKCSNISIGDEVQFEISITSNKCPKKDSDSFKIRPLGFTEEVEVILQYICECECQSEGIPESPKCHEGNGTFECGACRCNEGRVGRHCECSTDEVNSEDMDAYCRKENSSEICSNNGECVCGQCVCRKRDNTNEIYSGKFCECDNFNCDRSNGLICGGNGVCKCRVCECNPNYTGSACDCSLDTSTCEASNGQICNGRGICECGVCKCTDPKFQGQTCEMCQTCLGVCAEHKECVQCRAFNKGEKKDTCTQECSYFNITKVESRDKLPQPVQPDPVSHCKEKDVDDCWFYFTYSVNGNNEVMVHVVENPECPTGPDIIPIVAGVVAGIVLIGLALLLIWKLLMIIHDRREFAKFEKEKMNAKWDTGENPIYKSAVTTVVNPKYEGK
Chain of Integrin beta-1 (Homo sapiens) + Integrin alpha-4 (Homo sapiens) (P13612 whole entry, looked up): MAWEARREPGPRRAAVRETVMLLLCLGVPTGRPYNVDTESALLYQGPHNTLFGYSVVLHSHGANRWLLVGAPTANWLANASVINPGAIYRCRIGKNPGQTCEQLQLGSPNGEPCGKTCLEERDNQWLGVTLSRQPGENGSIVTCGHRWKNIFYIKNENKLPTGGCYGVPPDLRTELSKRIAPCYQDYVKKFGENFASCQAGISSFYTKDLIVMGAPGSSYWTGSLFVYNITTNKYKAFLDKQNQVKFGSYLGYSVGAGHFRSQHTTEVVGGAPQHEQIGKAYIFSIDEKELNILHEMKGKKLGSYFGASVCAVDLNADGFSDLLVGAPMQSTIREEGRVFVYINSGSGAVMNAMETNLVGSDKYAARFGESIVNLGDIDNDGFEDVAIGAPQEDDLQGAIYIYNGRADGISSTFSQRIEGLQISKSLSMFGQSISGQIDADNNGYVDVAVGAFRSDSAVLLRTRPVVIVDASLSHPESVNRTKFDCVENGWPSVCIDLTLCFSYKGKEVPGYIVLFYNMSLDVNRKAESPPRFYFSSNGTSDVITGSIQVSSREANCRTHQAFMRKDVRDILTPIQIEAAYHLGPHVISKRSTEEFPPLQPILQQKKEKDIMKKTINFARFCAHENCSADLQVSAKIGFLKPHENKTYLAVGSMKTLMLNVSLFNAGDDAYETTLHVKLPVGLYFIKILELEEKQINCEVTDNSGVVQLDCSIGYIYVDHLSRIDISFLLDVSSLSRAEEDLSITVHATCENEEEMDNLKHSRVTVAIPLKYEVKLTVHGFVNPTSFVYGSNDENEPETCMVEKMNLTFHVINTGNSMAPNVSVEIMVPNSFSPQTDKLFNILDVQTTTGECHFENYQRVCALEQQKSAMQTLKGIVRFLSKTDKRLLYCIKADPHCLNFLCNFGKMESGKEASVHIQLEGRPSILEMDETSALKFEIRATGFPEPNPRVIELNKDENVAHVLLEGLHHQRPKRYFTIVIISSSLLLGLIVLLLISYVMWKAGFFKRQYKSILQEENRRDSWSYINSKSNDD
Chain of ATP-binding cassette sub-family B member 6 (Homo sapiens) (Q9NP58 whole entry, looked up): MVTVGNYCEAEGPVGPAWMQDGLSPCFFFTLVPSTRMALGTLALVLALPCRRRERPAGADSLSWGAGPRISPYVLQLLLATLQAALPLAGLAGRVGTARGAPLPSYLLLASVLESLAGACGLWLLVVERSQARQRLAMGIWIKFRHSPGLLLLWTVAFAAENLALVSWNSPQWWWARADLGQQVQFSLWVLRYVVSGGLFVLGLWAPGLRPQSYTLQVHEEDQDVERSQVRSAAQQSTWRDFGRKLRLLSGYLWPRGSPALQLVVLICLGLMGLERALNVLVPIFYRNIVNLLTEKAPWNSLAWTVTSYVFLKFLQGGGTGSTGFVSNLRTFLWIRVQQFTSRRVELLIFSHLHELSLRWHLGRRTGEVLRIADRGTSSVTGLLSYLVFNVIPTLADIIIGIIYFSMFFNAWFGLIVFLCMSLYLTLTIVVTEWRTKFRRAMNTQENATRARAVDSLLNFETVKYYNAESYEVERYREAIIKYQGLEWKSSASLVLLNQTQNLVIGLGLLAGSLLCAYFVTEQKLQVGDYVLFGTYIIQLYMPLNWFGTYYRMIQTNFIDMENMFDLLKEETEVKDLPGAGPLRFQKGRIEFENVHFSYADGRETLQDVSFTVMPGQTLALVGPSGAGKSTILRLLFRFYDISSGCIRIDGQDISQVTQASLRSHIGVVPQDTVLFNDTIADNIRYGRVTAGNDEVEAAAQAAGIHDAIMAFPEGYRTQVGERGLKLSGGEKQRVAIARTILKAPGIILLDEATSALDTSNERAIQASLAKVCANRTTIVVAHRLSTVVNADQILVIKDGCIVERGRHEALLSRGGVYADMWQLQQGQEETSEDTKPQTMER
Chain of Beta-2 adrenergic receptor (Homo sapiens) (P07550 whole entry, looked up): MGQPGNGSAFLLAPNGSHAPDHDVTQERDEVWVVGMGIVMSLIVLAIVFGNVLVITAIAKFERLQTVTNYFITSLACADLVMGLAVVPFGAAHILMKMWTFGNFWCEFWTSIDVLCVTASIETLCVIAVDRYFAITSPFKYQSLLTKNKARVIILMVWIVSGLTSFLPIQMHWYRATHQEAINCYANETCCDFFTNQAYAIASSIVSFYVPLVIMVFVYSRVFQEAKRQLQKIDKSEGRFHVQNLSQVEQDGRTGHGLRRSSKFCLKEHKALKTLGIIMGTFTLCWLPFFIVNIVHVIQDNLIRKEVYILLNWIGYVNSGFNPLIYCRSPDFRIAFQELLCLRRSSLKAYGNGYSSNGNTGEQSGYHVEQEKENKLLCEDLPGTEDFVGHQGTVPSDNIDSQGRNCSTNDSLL
Chain of Beta-adrenergic receptor kinase 1 (Homo sapiens) (P25098 whole entry, looked up): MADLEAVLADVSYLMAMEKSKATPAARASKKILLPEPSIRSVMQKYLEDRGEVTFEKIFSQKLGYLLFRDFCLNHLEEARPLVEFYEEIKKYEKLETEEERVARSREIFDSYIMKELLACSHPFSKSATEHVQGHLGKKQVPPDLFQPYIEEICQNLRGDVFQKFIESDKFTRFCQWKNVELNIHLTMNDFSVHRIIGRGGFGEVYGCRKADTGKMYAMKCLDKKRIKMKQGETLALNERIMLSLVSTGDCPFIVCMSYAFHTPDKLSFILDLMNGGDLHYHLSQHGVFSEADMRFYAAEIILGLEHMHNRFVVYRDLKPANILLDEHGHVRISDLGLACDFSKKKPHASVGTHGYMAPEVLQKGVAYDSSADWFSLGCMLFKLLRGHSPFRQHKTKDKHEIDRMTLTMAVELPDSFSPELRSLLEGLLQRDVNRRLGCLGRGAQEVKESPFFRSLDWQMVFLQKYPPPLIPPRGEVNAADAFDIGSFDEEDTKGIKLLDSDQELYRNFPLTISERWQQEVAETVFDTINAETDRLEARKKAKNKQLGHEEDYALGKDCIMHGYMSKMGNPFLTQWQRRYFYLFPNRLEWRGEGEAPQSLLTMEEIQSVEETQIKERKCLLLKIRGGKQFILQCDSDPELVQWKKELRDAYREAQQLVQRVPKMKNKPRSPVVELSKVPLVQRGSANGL
Chain of AP-2 complex subunit beta (Homo sapiens) (P63010 whole entry, looked up, the tested form may be a part, one chain of several): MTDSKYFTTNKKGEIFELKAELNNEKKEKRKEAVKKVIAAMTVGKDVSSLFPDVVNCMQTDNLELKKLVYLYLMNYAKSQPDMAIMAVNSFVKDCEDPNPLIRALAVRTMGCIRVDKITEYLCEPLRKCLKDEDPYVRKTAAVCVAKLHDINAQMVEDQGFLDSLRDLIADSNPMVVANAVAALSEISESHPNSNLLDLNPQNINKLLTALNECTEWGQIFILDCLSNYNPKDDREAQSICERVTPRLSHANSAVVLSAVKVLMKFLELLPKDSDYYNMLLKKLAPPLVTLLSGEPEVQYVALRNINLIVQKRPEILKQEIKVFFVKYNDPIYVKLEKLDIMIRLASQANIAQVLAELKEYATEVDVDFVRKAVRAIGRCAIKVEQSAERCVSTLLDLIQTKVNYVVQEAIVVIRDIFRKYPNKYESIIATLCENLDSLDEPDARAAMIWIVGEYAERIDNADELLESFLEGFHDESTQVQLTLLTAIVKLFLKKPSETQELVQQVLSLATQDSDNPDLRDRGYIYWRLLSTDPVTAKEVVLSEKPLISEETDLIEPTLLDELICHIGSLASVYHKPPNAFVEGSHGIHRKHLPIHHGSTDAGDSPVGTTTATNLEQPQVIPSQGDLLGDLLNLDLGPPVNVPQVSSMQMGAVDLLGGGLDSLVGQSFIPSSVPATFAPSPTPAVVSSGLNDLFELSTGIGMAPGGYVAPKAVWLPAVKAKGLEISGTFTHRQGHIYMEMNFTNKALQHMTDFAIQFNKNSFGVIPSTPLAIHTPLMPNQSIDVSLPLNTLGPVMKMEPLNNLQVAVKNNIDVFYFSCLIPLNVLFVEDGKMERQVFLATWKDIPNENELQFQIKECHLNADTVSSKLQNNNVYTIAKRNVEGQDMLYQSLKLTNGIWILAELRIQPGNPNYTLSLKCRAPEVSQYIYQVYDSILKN

On to `O=C(CCc1c[nH]c2ccccc12)NCc1ccco1`, for which, in experiment [1], the percent of DMSO control GFP is 102% (inactive). Besides, the GFP response vs DMSO in experiment [2] was 106% (inactive); in experiment [4], 109% (inactive). For the same compound, in [3], the percent response of DMSO control is 93.8% (inactive). Further, the GFP response, % of DMSO in [5] is 106% (inactive). The compound also had a double positive events in experiment [6] of 63%. Moreover, the vesicle binding response in experiment [6] is 201% (inactive). For the same compound, the inhibition (in general, the relative decrease from the control value, in per cent) is 3.99% (inactive) in [7], 33.1% (inactive) in experiment [11] and 5% (inactive) in [15]. Further, the superoxide response (% of plate) in experiment [8] is 98.4% (inactive). For the same compound, the aptamer binding inhibition in [9] was -3% (inactive). The values for the response in experiment [10] and in experiment [12] were -21.7% (inactive) and 1.49% (inactive), respectively. Also, in [13], the binding (% of control) is 103% (inactive). The efflux inhibition (fraction of control) in experiment [14] was 0.04 (inactive). In addition, the differentiation response in experiment [16] is 0.92% (inactive).

On to `CC(=O)Nc1ccc(CN2CCN(C3CCCCC3)C(CCO)C2)cc1` (stereo not given), for which, in experiment [1], the percent of DMSO control GFP was 102% (inactive). The GFP response vs DMSO in experiment [2] is 104% (inactive); in experiment [4], 114% (inactive). Moreover, in experiment [3], the percent response of DMSO control was 101% (inactive). Also, in [5], the GFP response, % of DMSO is 120% (inactive). In experiment [6], this compound registered a double positive events of 62.8%. Also, the vesicle binding response in [6] was 172% (inactive). The inhibition is -0.27% (inactive) in [7], -3.58% (inactive) in [11] and 2% (inactive) in experiment [15]. Further, the superoxide response (% of plate) in [8] is 102% (inactive). Further, the aptamer binding inhibition in experiment [9] was 0% (inactive). Besides, the figures for the response in experiment [10] and in experiment [12] were -18.9% (inactive) and -1.9% (inactive), respectively. The binding (% of control) in experiment [13] was 111% (inactive). Besides, the efflux inhibition (fraction of control) in [14] is 0.12 (inactive). Further, the differentiation response in [16] is -10.9% (inactive).

As to `Cc1ccccc1C(=O)NCC(=O)O`, the percent of DMSO control GFP in experiment [1] was 103% (inactive). The GFP response vs DMSO in [2] was 107% (inactive); in experiment [4], 93.7% (inactive). The percent response of DMSO control in [3] is 103% (inactive). Also, the GFP response, % of DMSO in experiment [5] is 105% (inactive). In addition, in experiment [6], the double positive events was determined as 61.4%. Also, the vesicle binding response in [6] is 130% (inactive). The inhibition was 0.25% (inactive) in experiment [7], -5.73% (inactive) in [11] and -7% (inactive) in [15]. Besides, the superoxide response (% of plate) in experiment [8] is 102% (inactive). Also, the aptamer binding inhibition in [9] was 5% (inactive). Moreover, the response in experiment [10] was 2.69% (inactive); in experiment [12], 109% (active). The binding (% of control) in [13] was 103% (inactive). For the same compound, the efflux inhibition (fraction of control) in experiment [14] is 0.31 (inactive). Besides, the differentiation response in experiment [16] is -13.3% (inactive).

For `COc1ccc(NC(=S)N2CCN(CCN3C(=O)c4cccc5cccc(c45)C3=O)CC2)cc1`, the percent of DMSO control GFP in [1] is 101% (inactive). Further, the GFP response vs DMSO in experiment [2] is 129% (inactive); in experiment [4], 90.2% (inactive). In experiment [3], the percent response of DMSO control was 104% (inactive). Further, the GFP response, % of DMSO in experiment [5] was 91.9% (inactive). The same compound had a double positive events in experiment [6] of 59.1%. Further, the vesicle binding response in experiment [6] was 31.6% (inactive). Also, the inhibition in [7] is -6.15% (inactive); in experiment [11] it was 24.4% (inactive); in experiment [15], 9% (inactive). In addition, the superoxide response (% of plate) in experiment [8] was 86.5% (inactive). Besides, the aptamer binding inhibition in experiment [9] was 0% (inactive). For the same compound, the response is -4.94% (inactive) in experiment [10] and -0.62% (inactive) in [12]. For the same compound, the binding (% of control) in [13] is 105% (inactive). Further, the efflux inhibition (fraction of control) in experiment [14] is 0.34 (inactive). For the same compound, the differentiation response in [16] is 18% (inactive).

As for `Cc1cc(O)c2/c(=N\N)c(-c3csc(C)n3)coc2c1`, in experiment [1], the percent of DMSO control GFP is 105% (inactive). Moreover, the GFP response vs DMSO was 107% (inactive) in [2] and 106% (inactive) in experiment [4]. For the same compound, in experiment [3], the percent response of DMSO control was 102% (inactive). For the same compound, the GFP response, % of DMSO in experiment [5] is 110% (inactive). The same compound showed a double positive events in [6] of 56.7%. Besides, the vesicle binding response in experiment [6] was 96.1% (inactive). Also, the inhibition in [7] is 5.61% (inactive); in [11], -8.85% (inactive); in experiment [15] it was 3% (inactive). In experiment [8], the superoxide response (% of plate) was 102% (inactive). In addition, in [9], the aptamer binding inhibition is 3% (inactive). The response in experiment [10] is 2.22% (inactive); in [12], -3.38% (inactive). Further, the binding (% of control) in experiment [13] was 99.8% (inactive). Further, in experiment [14], the efflux inhibition (fraction of control) is -0.16 (inactive). The differentiation response in experiment [16] is -0.18% (inactive).
